CF NFkB block: cystic fibrosis NF-kB activation inhibition | KKLEB NF-kB-GFP reporter, PAF-induced, GFP fluorescence overnight | AID 588850 | inhibition, % at 5 µM | 360,000 tested, 0.86% active;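 active = at least 50% inhibition at 5 µM, scaled per plate between neutral and stimulator controls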;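 note: PAF is a Pseudomonas aeruginosa culture filtrate used as stimulus; plate controls were PAF-stimulated DMSO wells for no effect and unstimulated DMSO wells for full effect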
Peg3 promoter: inhibitors of Peg3 promoter; HeLa PEG-Prom luciferase reporter, luminescence, overnight; inhibition, % at 20 µM; 360,000 tested, 1.7% active;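 active = inhibition of at least 50% at 20 µM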
MITF TRPM1 inh: inhibitors of MITF-driven TRPM1 promoter in melanoma cells. SK-MEL-5 TRPM1 promoter luciferase, 24 h. inhibition, % at 12.5 µM. 330,000 tested, 0.83% active. AID 488899;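 active = mean inhibition across replicates of 60% or more, whatever share of single replicates reaches that level; inconclusive = some that reach 60%, reason not given; inactive = mean inhibition across replicates below 60%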
HIF-2a block: inhibitors of HIF-2a. 786-0 RCC cells HIF-2a reporter, luciferase luminescence, overnight. inhibition, % at 18.8 µM. 360,000 tested, 0.72% active. AID 624352;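 active = inhibition of the luminescence signal of 40% or more relative to plate controls, in a single-dose primary screen at 18.75 µM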
KKLEB tox: CF airway cell cytotoxicity counter-screen. KKLEB CF airway cells viability, ATPlite luminescence, overnight; active compounds read low; cells stimulated with P. aeruginosa culture filtrate. activity change (cytotoxicity), % at 5 µM. 360,000 tested, 0.36% active;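 active = corrected activity change at or below -50% at 5 µM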
Shn3 inh set2: inhibitors of Schnurri-3 3'UTR reporter in osteoblasts; Clone20 osteoblast Shn3 3'UTR firefly luciferase, 24 h; inhibition, % at 12.5 µM; 360,000 tested, 0.52% active;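 active = mean inhibition of at least 75% with every replicate also reaching 75%; inconclusive = mean inhibition at least 75% but some replicate below; inactive = mean inhibition below 75%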;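 note: 0% = median of neutral control wells and 100% = pilot-screen positive control compound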
Mdm2-MdmX confirm: confirmation of inhibitors of human Mdm2/MdmX interaction, set 2 | SaOS-2 split-luciferase Mdm2/MdmX complementation, luminescence | shares compounds with HIF-2a block | inhibition, % at 8 µM | 740 tested, 99% active;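 active = mean inhibition of the luminescence signal across two replicates at or above 26 percent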
Target sequence (O15151 whole entry, looked up): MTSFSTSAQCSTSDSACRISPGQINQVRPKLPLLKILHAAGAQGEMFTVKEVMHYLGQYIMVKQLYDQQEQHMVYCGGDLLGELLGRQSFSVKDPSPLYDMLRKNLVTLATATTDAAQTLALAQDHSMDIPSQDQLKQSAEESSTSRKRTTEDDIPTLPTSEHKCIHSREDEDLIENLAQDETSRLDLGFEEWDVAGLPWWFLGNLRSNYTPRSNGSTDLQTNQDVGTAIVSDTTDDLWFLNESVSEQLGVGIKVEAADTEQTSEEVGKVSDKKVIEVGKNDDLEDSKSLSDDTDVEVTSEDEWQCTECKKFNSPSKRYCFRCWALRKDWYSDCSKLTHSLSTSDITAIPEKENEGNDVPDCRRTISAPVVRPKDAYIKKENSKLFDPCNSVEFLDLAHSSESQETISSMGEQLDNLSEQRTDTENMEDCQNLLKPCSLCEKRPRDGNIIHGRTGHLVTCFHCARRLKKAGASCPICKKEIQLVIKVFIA
Target sequence (Q00987 whole entry, looked up): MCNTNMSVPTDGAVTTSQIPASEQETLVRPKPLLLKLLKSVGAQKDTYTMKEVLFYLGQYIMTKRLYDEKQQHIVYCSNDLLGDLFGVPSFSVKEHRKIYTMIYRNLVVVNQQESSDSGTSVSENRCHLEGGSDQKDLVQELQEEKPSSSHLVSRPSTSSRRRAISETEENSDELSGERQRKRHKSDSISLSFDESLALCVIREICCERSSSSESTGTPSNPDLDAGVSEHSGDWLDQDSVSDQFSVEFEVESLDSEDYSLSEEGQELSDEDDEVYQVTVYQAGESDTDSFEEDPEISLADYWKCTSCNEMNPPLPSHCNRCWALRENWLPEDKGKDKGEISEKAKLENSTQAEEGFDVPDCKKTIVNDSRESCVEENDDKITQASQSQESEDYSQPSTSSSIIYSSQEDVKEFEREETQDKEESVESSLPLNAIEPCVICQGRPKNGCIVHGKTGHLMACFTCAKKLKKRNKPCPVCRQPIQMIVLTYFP
HIF-2a inh conf: HIF-2a inhibition, single concentration confirmation; inhibition, % at 18.8 µM; 786-0 RCC cells, HIF-2a luciferase reporter luminescence, overnight; 1,800 tested, 56% active; shares compounds with HIF-2a block;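 active = mean inhibition across four replicates of at least 40 percent at the single tested concentration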
HIF-1a cs: counter-screen for HIF-2a inhibitors: HIF-1a inhibition in MiaPaCa-2 cells | shares compounds with HIF-2a block | MiaPaCa-2 HIF-1a luciferase reporter, desferoxamine, overnight | inhibition, % at 18.8 µM | 1,800 tested, 72% active;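 active = mean inhibition of the reporter signal across four replicates at the single tested dose of 50% or more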
An asterisk follows results filed as active; ? = inconclusive; · = no result shown. An excerpt weighted towards active compounds, which were near 2.7% of everything screened.

SMILES | CF NFkB block | Peg3 promoter | MITF TRPM1 inh | HIF-2a block | KKLEB tox | Shn3 inh set2 | HIF-2a inh conf | HIF-1a cs | others
Cc1ccccc1CS(=O)(=O)c1nnc([C@H](CC(C)C)NC(=O)OC(C)(C)C)o1 | 48.6 | 95.5* | 83.6* | 69.0* | -2.2 | ? | 14.1 | -5.0
CCOc1ccc(CCN2C(=S)N([C@@H](CC(C)C)CN3CCC[C@@H]3CN3C(=S)NC[C@@H]3CC(C)C)C[C@@H]2Cc2ccc(O)cc2)cc1 | 36.1 | 18.9 | · | -15.3 | -7.5 | 5.5 | · | ·
Cc1ccc(C(=O)Cn2c(C(=O)/C=C/c3ccccc3)nc3ccccc32)cc1 | 10.4 | 43.5 | 30.9 | 48.0* | -15.8 | 53.0 | -3.6 | 59.6*
O=C(Cn1cc(C(F)(F)F)cc(Cl)c1=O)NCc1ccccc1 | 6.8 | -155.2 | -46.0 | -161.9 | -6.8 | -41.6 | · | ·
O=C(NCCc1ccccc1F)C1CC(=O)N(c2cccc(C(F)(F)F)c2)C1 (centres undefined) | 1.7 | -6.9 | -12.4 | 2.2 | 3.9 | 21.6 | · | ·
Cc1cc(O)c(C(C)C)cc1C1(c2cc(C(C)C)c(O)cc2C)OC(=O)c2ccccc21 | 33.3 | 111.3* | 56.8 | 50.0* | 0.7 | 40.5 | 62.8* | 107.3*
CC(C)N(c1ccccc1)c1ccc(NC(=O)CCl)cc1 | 82.5* | 90.9* | 49.6 | 82.1* | -85.6* | -5.0 | 62.0* | 99.8* | Mdm2-MdmX confirm=102.2*
Nc1nc(N)nc(-c2ccc(Oc3ccccc3)cc2)n1 | 11.2 | -58.9 | -18.0 | -113.8 | -12.2 | -36.1 | · | ·
C/C(=N\NC(=S)NC1CCCCC1)c1ccc(Cl)c(Cl)c1 | -11.3 | -14.5 | 10.6 | -74.1 | 3.2 | -26.1 | · | ·
CC(C)(C)C(=O)C(C(c1ccccc1)N1CCOCC1)N1CCOCC1 (centres undefined) | -4.9 | 11.9 | -5.8 | 4.1 | 4.6 | 1.3 | · | ·
Cc1ccc(C2=NN(C(=O)CCl)C(c3cccs3)C2)o1 (centres undefined) | 46.0 | 60.1* | 73.2* | 83.9* | -21.2 | 9.2 | 2.0 | 50.6* | Mdm2-MdmX confirm=101.0*
Nc1ccc(-c2ncc(-c3ccccc3)o2)cc1 | -38.4 | -75.1 | 58.1 | 77.8* | -0.2 | 44.1 | 92.1* | 61.9*
Cc1cccn2c(=O)c3cc(C(=O)NCCc4ccccc4)c(=N)n(Cc4ccco4)c3nc12 | 3.7 | 30.9 | -8.7 | 93.2* | -8.5 | 2.8 | 4.3 | 83.2* | Mdm2-MdmX confirm=29.0*
COc1cccc(NC(=O)CN(C)C(=O)COc2ccccc2Cc2ccccc2)c1 | 16.4 | 21.2 | 6.4 | 7.2 | 12.3 | 5.2 | · | ·
Cc1ccc(S(=O)(=O)N2CCOCC2)cc1NC(=O)CN1CCN(c2ccc(O)cc2)CC1 | -0.3 | 45.4 | 43.3 | 45.6* | 16.9 | -24.6 | 44.0* | 98.5*
O=C(CN1C(=O)NC2(CCCC2)C1=O)OCc1cc(=O)n2cc(Br)ccc2n1 | 15.6 | 3.8 | 3.3 | 7.9 | 4.8 | -13.3 | · | ·
CCOC(=O)c1c(NC(=O)c2ccccc2N(C)S(=O)(=O)c2ccccc2)sc2c1CCCC2 | 20.0 | 31.8 | 18.2 | 11.7 | -1.9 | 79.3 | · | ·
O=C(Nc1cc([N+](=O)[O-])ccc1Cl)C(Sc1ccccc1)c1ccccc1 (centres undefined) | 4.9 | 27.8 | 3.5 | 21.0 | -0.7 | 9.4 | · | ·
Cc1cc(Cl)n2c(nc3cc(F)c(F)cc32)c1C#N | 89.4* | 110.3* | 98.0* | 94.8* | -69.3* | 96.3* | 58.2* | 100.2*
COc1ccccc1N(Cc1cc(=O)[nH]c2ccccc12)C(=O)c1ccccc1 | -19.1 | 15.2 | 2.7 | 67.3* | 13.1 | 5.7 | -4.4 | 1.9
c1cc(N2CCOCC2)ccc1-c1ccc2nncn2c1 | -5.9 | 8.5 | · | 38.4* | -2.3 | -22.1 | 17.3 | -13.6
O=C(CNC(=O)c1cn2ccccc2n1)Nc1ccc(F)c(F)c1 | -3.4 | -333.7 | -79.1 | -250.1 | -0.9 | -84.9 | · | ·
CCOC(=O)c1cc(C#N)c(SC)nc1C | -3.4 | 9.6 | -6.3 | 11.5 | -0.8 | -19.0 | · | ·
CCC(C)Sc1ccc(-c2nc3cc(C)ccn3c2NC2CCCCC2)cc1 (centres undefined) | 38.8 | -137.0 | -43.7 | -231.6 | -35.1 | -2.4 | · | ·
Cc1ccccc1N(Cc1cc(=O)[nH]c2ccccc12)C(=O)CCl | 33.8 | 57.6* | 54.0 | 27.2 | -10.9 | 12.3 | · | · | Mdm2-MdmX confirm=102.2*
SMILES | CF NFkB block | Peg3 promoter | MITF TRPM1 inh | HIF-2a block | KKLEB tox | Shn3 inh set2 | HIF-2a inh conf | HIF-1a cs | others
COc1ccc(Cn2c(SCc3ccccc3C)nc3cc(OC)c(OC)cc3c2=N)cc1 | -4.2 | 102.0* | 84.3* | 96.2* | -31.1 | 90.3* | 12.1 | 106.6*
Cc1ccc(S(=O)(=O)NC(CCC(N)=O)C(=O)NCc2ccc3c(c2)OCO3)c(C)c1 (centres undefined) | 18.7 | -1.2 | -8.2 | -0.2 | -16.3 | -23.4 | · | ·
COc1cc(CNCCc2ccc(S(N)(=O)=O)cc2)ccc1OCc1ccc(Cl)cc1 | 19.8 | 92.2* | -11.1 | 74.8* | -24.4 | 44.5 | -7.9 | 93.5*
COc1ccc2c(n1)Sc1nc3ccccc3nc1N2 | -92.7 | -74.6 | 5.2 | 91.6* | 7.5 | -38.5 | -245.7 | -22.3
O=C(NCc1cc(Cl)cc(Cl)c1)c1ccc2nc([C@@H]3O[C@H](CO)[C@H](O)[C@H](O)[C@H]3O)[nH]c2c1 | -6.4 | 1.7 | · | 14.0 | 21.7 | -7.3 | · | ·
CCOc1cccc(/C=N/Nc2ccc(S(=O)(=O)N(CC)CC)cn2)c1O | 16.8 | 39.2 | 50.0 | 25.8 | -30.2 | ? | · | · | Mdm2-MdmX confirm=91.2*
COC(=O)C1=C(C(=O)OC)[C@@H]2N(C)c3ccccc3[C@@]23C[C@@H](C(=O)OC)N(C(=O)c2cccs2)C3=N1 | 30.1 | 36.3 | 0.3 | 6.4 | -6.2 | -9.1 | · | ·
COc1ccc(-c2cc(C(=O)N3CCN(S(=O)(=O)c4ccccc4)CC3)[nH]n2)cc1 | 3.6 | 3.3 | -6.3 | -40.2 | 20.1 | -11.7 | · | ·
C=CCn1c(C)cc(C2=NNC(=Nc3ccc(C)cc3)SC2)c1C | -27.9 | -89.7 | -28.5 | -36.5 | 16.9 | 10.0 | · | ·
Cc1cc(Cl)n2nc(C)c(-c3ccc(Cl)cc3)c2n1 | 33.1 | 103.7* | 1.2 | 66.5* | -29.6 | 38.2 | 8.8 | 100.1*
Cc1ccc(C=Nc2ccccc2C(N)=O)o1 | 8.9 | -13.6 | -9.6 | 8.9 | -6.6 | -7.3 | · | ·
COc1ccc(/C=N/NC(=O)c2cc(C34CC5CC(CC(C5)C3)C4)[nH]n2)cc1O | 4.8 | 16.8 | 2.5 | 55.0* | 0.3 | -27.5 | -0.4 | 31.9
O=S(=O)(c1ccc(F)cc1)c1snnc1-c1ccccc1 | 36.0 | 74.8* | 66.0* | 40.5* | -33.5 | 57.1 | 13.1 | 10.6
Cc1ccc(-c2[nH]c3ccccc3c2SCCNC(=O)c2ccc(S(=O)(=O)N3CCOCC3)cc2)cc1 | 18.5 | 15.6 | · | 36.1* | -7.7 | 57.4 | -2.2 | 49.0
O=C(/C=C/c1ccccc1)/C=C/c1ccccc1 | -79.8 | 109.9* | 78.7* | 93.9* | -16.9 | 64.1 | 3.7 | 103.0*
